Screening results from PubChem.
Rows were chosen to be rich in hits. Some 17% of all compounds tested hit in one or more screens of this group.
HepG2 viability – HepG2 cytotoxicity, counter-screen for TGF-b inhibitors; HepG2 CAGA-GFP viability, ATP luminescence, 18 h; Potency, µM (top dose mostly 46.1 µM), for the others: top-dose activity change, negative = cytotoxicity, usual class: cytotoxic; 0.76% of 410,000 active
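CellTiter-Glo luminescence gave cytotoxicity after 18 hours at 37 degrees C. The cells were HepG2 CAGA-GFP in 1% FBS DMEM, stimulated with 500 pg/mL TGF-beta after compound addition. %Activity was normalised to no-cell wells (complete cell-killing) and DMSO (no toxicity), and curves were fitted and classified.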
ATXN viability – reduces viability in counter-screen for ATXN expression inhibitors | S2 cells (HEK-293 line with an ATXN2-luciferase reporter) viability, CellTiter-Fluor protease fluorescence, 24 h | Potency, µM (top dose mostly 56.7 µM), hits mostly cytotoxic | 0.49% of 400,000 active; further: nearly all actives have a fitted effect of over 40% in size
TDP1 cell CPT – DT40-hTDP1 cell growth loss with CPT; AID 686979; chicken DT40 Tdp1-/-;hTDP1 cells + 20 nM CPT, ATP luminescence, 48 h; 12% of 420,000 active; Potency, µM (top dose mostly 46.2 µM), without a hit: at the top dose activity change, negative = growth inhibition, usual class: inhibitors; further: on the % scale 0 is the no-effect control and ±100 the full control effect; nearly all actives have a fitted effect of over 55% in size
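Cell growth measured by CellTiter-Glo luminescence after a minimum 48 h, 37 C compound exposure with 20 nM CPT in Tdp1-knockout DT40 cells stably expressing hTDP1, seeded 400/well; qHTS titration format.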
DT40 TDP1 no CPT – qHTS for Inhibitors of human tyrosyl-DNA phosphodiesterase 1 (TDP1): qHTS in cells in absence of CPT; DT40 Tdp1-/- hTDP1 cells, no CPT, ATP luminescence, 48 h; Potency, µM (series often up to 46.2 µM), for inactives: at the top dose activity change, negative = growth inhibition, actives largely listed as inhibitors; 15% of 420,000 active; further: on the % scale 0 is the no-effect control and ±100 the full control effect; nearly all actives have a fitted effect of over 55% in size
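No-CPT arm: Tdp1-/-;hTDP1 DT40 cells (400/well) plus compounds, incubated ≥48 hr at 37 °C. Readout CellTiter-Glo luminescence.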
ATXN2 expr inh – reduces ATXN2 reporter expression in HEK-293 cells; HEK-293 ATXN2-luciferase reporter, luminescence, 24 h; Potency, µM (highest dose often 57 µM), inactives show top-dose activity change, negative = inhibition, hits mostly inhibitors; 0.72% of 360,000 active; AID 1745845; further: on the % scale 0 is the no-effect control and ±100 the full control effect; nearly all actives have a fitted effect of over 55% in size
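qHTS (up to 57 uM final) was run with 24 h compound exposure of reporter cells at 37 °C. Each well was multiplexed: SteadyGlo luminescence measured ATXN2-luciferase expression after a fluorogenic Gly-Phe-AFC viability readout (25 uM final).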
TGFb SMAD3 inh – blocks TGF-b signaling. HepG2 CAGA-GFP TGF-b/SMAD3 reporter, GFP fluorescence, 18 h; TGF-beta stimulated, 500 pg/mL final. Potency, µM (top dose mostly 46.1 µM), for inactives: at the highest dose activity, negative = inhibition, usual class: inhibitors. 1.2% of 410,000 active. AID 588855; further: on the % scale 0 is the no-effect control and ±100 the full control effect; nearly all actives have a fitted effect of over 65% in size
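HEPG2 CAGA-GFP, 1000 cells/well; 2 h settle, 37 C; cpd via pin tool; TGF-b 500 pg/mL final; 18 h, 37 C; GFP imaging ex488/em500-530; %Activity normalised to -TGF-b and +DMSO controls; CRC fit, curve class.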
* = called active by the depositor; i = inactive; ? = inconclusive; · = no result shown; ! = not active in a repeat; [ ] = another dose, or the depositor's remark. The call rests on the fitted dose curve; in most records, active means well fitted curve in the direction sought with a large enough effect; inconclusive means small, poorly fitted or top-dose-only effect, or another doubt; inactive means no such curve, though single readings can be large; an effect the other way counts as inactive or inconclusive. Potency means the concentration at half of the fitted maximal effect.

SMILES	HepG2 viability	ATXN viability	TDP1 cell CPT	DT40 TDP1 no CPT	ATXN2 expr inh	TGFb SMAD3 inh
COC(=O)C1=C(c2ccc(F)cc2OCc2ccccc2)C[C@@H]2CC[C@H]1N2C(=O)N1CCOCC1	-7.8%	i	8.2µM*	7.31µM*	0.5%	?
C[C@]12CC[C@H](OS(=O)(=O)O)CC1=CC[C@@H]1[C@@H]2CC[C@]2(C)C(=O)CC[C@@H]12	2.4%	i	8.2%	5.2%	0.0%	2.0%
CCCC(=O)O[C@]1(C(=O)COC(=O)CC)[C@@H](C)C[C@H]2[C@@H]3CCC4=CC(=O)C=C[C@]4(C)[C@@]3(F)[C@@H](O)C[C@@]21C	·	?	?	23.7µM*	·	·
Cc1cc(OC(C)C(=O)NCc2cccnc2)c2c3c(c(=O)oc2c1)CCC3 (configuration not stated)	6.9%	i	-9.3%	8.6%	4.1%	18.3%
Cc1cccc(-n2c(O)c(C=NCCCN3CCOCC3)c(=O)[nH]c2=O)c1C	16.8%	i	3.6%	0.5%	-0.8%	17.5%
Cc1ccc(OCC(=O)N2CCN(Cc3cccnc3)CC2)cc1	8.4%	?	-25.3%	0.2%	5.2%[11.3 µM]	4.7%
Cc1ccc2cc(C=C(C#N)C#N)c(Cl)nc2c1	1.4%	i	2.06µM*	2.91µM*	-6.7%	-8.1%
Cc1ccc2c(c1)C1C[N+](C)(CC(=O)Nc3ccccc3Cl)CCC1N2C(=O)c1ccccc1Cl (configuration not stated)	73.0%	?	-7.5%	-5.1%	4.9%	32.4%
CCOC(=O)C1CCCN(C(=O)c2ccc3oc(Cc4ccccc4)nc3c2)C1 (configuration not stated)	-15.4%	i	-5.1%	?	·	-7.5%
C[N+]1(C)CCC(OC(=O)C(c2ccccc2)c2ccccc2)CC1	-10.8%	i	5.5%	-3.9%	-1.6%	4.4%
CCN(CC)C(=O)c1ccc(C2=CC3(CCNCC3)Oc3cccc(O)c32)cc1	·	·	·	·	-4.1%	·
CN(C)CCSC1c2ccccc2CSc2ccccc21 (configuration not stated)	-38.2%	i	?	?	?	-1.6%
COc1ccccc1CC(=O)Nc1ccc2c(c1)OC1(CCCC1)O2	-4.8%	i	?	?	2.1%	2.9%
Nc1ccc2c3c(cccc13)-c1ccccc1-2	-18.4%	·	1.6%	-25.1%	14.0%	97.0%
C=CC(C)C(C(=O)c1ccccc1)N(C)C (configuration not stated)	-3.5%	i	-10.9%	-21.5%	·	-8.7%
Cc1cccc(OCC(O)CN2CC2)c1 (configuration not stated)	1.4%	?	3.66µM*	6.51µM*	·	-5.5%
CC(C)=CC1C(C(=O)OCN2C(=O)C3=C(CCCC3)C2=O)C1(C)C (configuration not stated)	·	i	-28.3%	-23.5%	?	·
COc1cc(C(c2c(O)c3ccccc3oc2=O)c2c(C)n(C)n(-c3ccccc3)c2=O)ccc1OCC(=O)O (configuration not stated)	0.0%	i	3.8%	-1.3%	-5.5%	0.5%
NCC(CC(=O)O)c1ccc(Cl)s1 (configuration not stated)	·	·	11.2%	-1.2%	·	·
O=C(O)c1[nH]c(=O)[nH]c(=O)c1F	11.3%	i	11.6µM*	11.6µM*	-15.2%	7.8%
CC1(O)CCC2C3CCC4=CC(=O)CCC4=C3C=CC21C (configuration not stated)	-15.4%	i	9.2µM*	14.6µM*	4.3%	19.2%
O=C(CN1CCN(S(=O)(=O)c2cc(Br)ccc2Br)CC1)NCc1ccccc1Cl	-19.6%	i	?	?	-2.9%	?
CCN(CC)c1ccc(/C=N/c2sc3c(c2C#N)C2CCN3CC2)c(O)c1	2.1%	?	18.4µM*	23.1µM*	11.8%	122.0%
COc1ccc2o/c(=N\O)c(C(=O)Nc3ccc(C)cc3)cc2c1	-9.3%	?	23.1µM*	?	·	-14.4%
CCCCC[C@@H](/C=C/C=C\C/C=C\C/C=C\CCCC(=O)O)OO	·	·	-23.3%[0.628 µM]	-3.2%[0.628 µM]	·	·
SMILES	HepG2 viability	ATXN viability	TDP1 cell CPT	DT40 TDP1 no CPT	ATXN2 expr inh	TGFb SMAD3 inh
Cc1cc(OCC(=O)N[C@H](C(=O)O)c2ccccc2)c2c3c(c(=O)oc2c1)CCC3	-19.8%	i	-4.1%	-5.9%	-0.3%	?
O=C(c1ccc2c(c1)ncn2C1CCCCC1)N1CCC2(CC1)OCCO2	-4.9%	i	6.51µM*	4.61µM*	-10.9%	16.8%
NC(N)=NC(=O)c1nc(Cl)c(N)nc1N	-5.5%	i	1.46µM*!	0.581µM*!	-8.3%	-5.0%
CCCCCCn1c(O)c(C=Nc2ccccc2N2CCOCC2)c(=O)[nH]c1=S	4.0%	i	?	14.6µM*	4.6%	-0.8%
COC(=O)C1=C(c2ccc(F)cc2OCc2ccccc2)C[C@@H]2CC[C@H]1N2C(=O)N1CCC(C)CC1	-16.4%	?	?	?	?	?
CC1(C)C(O)CC(O)[C@]2(C)C1CC(O)[C@]1(C)C2CC[C@@]2(C)C(c3ccoc3)OC(=O)C3O[C@]312 (some centres not stated)	·	·	?	-20.6%	·	·
Cn1c(=O)oc2cc(S(=O)(=O)NCCC(=O)NCCc3ccc(Cl)cc3)ccc21	-96.1%	i	?	-26.0%	-0.8%	?
O=C(C(=C1N(Cc2ccc(Cl)nc2)CCN1Cc1ccc(Cl)nc1)[N+](=O)[O-])C(Cl)Cl	-23.3%	?	?	16.4µM*	·	-13.0%
CCOc1ccc(NC(=S)NC2CC3CCC(C2)N3Cc2ccco2)cc1 (configuration not stated)	-19.2%	i	?	?	-13.4%	-6.0%
CCOC(=O)c1c(-c2ccc(OC)cc2)oc2ccc(OC(=O)N(C)C)cc12	-37.6%	?	?	18.4µM*	?	-2.2%
Cc1cc(C)cc(-n2c(SCC(=O)NCc3ccc(F)cc3)nc3c([nH]c4ccccc43)c2=O)c1	-14.8%	?	?	16.4µM*	18.1%	2.1%
Cc1cc(OCC(=O)N2C[C@H]3C[C@@H](C2)c2cccc(=O)n2C3)c2c(C)cc(=O)oc2c1	-10.3%	i	-11.0%	-15.4%	2.8%	14.4%
